HepG2 tox: qHTS for Inhibitors of TGF-b: Cytotox Counterscreen. 0.76% of 410,000 active. AID 588856, 2011. Potency, µM (highest dose often 46.1 µM), most hits filed as cytotoxic. HepG2 CAGA-GFP viability, ATP luminescence, 18 h
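CellTiter-Glo luminescence gave cytotoxicity after 18 hours at 37 degrees C. The cells were HepG2 CAGA-GFP in 1% FBS DMEM, stimulated with 500 pg/mL TGF-beta after compound addition. %Activity was normalised to no-cell wells (complete cell-killing) and DMSO (no toxicity), and curves were fitted and classified.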
ATXN viability: Viability Counterscreen for Primary qHTS for Inhibitors of ATXN expression | Potency, µM (series often up to 56.7 µM), most hits filed as cytotoxic | S2 cells (HEK-293 line with an ATXN2-luciferase reporter) viability, CellTiter-Fluor protease fluorescence, 24 h | 0.49% of 400,000 active; further: nearly all actives have a fitted effect of over 40% in size
ATXN2 expr inh: Primary qHTS for Inhibitors of ATXN expression; HEK-293 ATXN2-luciferase reporter, luminescence, 24 h; Potency, µM (titrated, usually from 57 µM), most hits filed as inhibitors; 0.72% of 360,000 active; further: nearly all actives have a fitted effect of over 55% in size
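qHTS (up to 57 uM final) was run with 24 h compound exposure of reporter cells at 37 °C. Each well was multiplexed: SteadyGlo luminescence measured ATXN2-luciferase expression after a fluorogenic Gly-Phe-AFC viability readout (25 uM final).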
RORg inh: qHTS for inhibitors of ROR gamma transcriptional activity. Drosophila S2 Gal4-RORgamma UAS-luciferase reporter, 20 h. Nuclear receptor ROR-gamma (Mus musculus), P51450. Potency, µM (titrated, usually from 53.6 µM), usual class: inhibitors. 5.4% of 310,000 active. AID 2551, 2010; further: nearly all actives have a fitted effect of over 60% in size
Target sequence (P51450 whole entry, looked up, the tested form may be a part): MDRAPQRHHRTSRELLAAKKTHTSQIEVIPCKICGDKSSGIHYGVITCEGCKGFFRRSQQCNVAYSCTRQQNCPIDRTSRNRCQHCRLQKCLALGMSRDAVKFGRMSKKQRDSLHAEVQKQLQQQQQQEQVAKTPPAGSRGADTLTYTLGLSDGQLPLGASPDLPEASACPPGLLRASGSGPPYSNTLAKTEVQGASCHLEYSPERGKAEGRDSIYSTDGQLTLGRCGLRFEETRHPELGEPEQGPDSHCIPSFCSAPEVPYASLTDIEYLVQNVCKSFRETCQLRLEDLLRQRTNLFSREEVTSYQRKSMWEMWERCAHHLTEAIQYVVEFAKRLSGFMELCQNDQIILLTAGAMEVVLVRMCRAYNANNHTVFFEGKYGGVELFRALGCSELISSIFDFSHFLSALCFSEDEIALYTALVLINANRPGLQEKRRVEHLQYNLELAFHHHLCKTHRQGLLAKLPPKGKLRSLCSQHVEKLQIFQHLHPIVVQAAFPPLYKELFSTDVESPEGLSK
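Stably transfected Drosophila Schneider cells are the test system, with ROR gamma fused to Gal4 and luciferase under UAS control; luminescence is read after 20 hr of 700 uM copper sulfate induction at ambient temperature.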
TGFb inhibitor: qHTS for Inhibitors of TGF-b; HepG2 CAGA-GFP TGF-b/SMAD3 reporter, GFP fluorescence, 18 h; TGF-beta stimulated, 500 pg/mL final; Potency, µM (series often up to 46.1 µM), most hits filed as inhibitors; 1.2% of 410,000 active; AID 588855, 2011; further: nearly all actives have a fitted effect of over 65% in size
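GFP signal (ex488/em500-530) from TGF-beta-stimulated HEPG2 CAGA-GFP cells, 500 pg/mL final, 18 h at 37 degrees C in DMEM plus 1% FBS, normalized to unstimulated and DMSO-stimulated controls.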
Gal4-VP16 FLuc: VP16 counterscreen qHTS for inhibitors of ROR gamma transcriptional activity; Drosophila S2 Gal4-VP16 UAS-luciferase, luminescence, 20 h; 3.5% of 310,000 active; Potency, µM (top dose mostly 53.6 µM), usual class: inhibitors;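 further: Gal4-VP16 expression switched on by copper sulfate through the metallothionein promoter; nearly all actives have a fitted effect of over 50% in size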
Each line names hits and unclear results; the compound was inactive in the other large screens. Compounds with a hit are over-represented: about 6.1% of the library has one in this group of screens. The call rests on the fitted dose curve; in most records, active means well fitted curve in the direction sought with a large enough effect; inconclusive means small, poorly fitted or top-dose-only effect, or another doubt; inactive means no such curve, though single readings can be large; an effect the other way counts as inactive or inconclusive.

COc1ccccc1CNC(=O)c1cccn1-c1nnc(N2CCCCC2)s1	none (no result: ATXN viability, ATXN2 expr inh, RORg inh, Gal4-VP16 FLuc)
CCNC(=S)NNC(=O)c1csc2ccccc12	RORg inh inconclusive
Cc1nc2ccn(Cc3cccnc3)c(=O)c2cc1C(=O)NCc1ccc(Cl)cc1	ATXN2 expr inh inconclusive (no result: RORg inh, Gal4-VP16 FLuc)
CC(NC(=O)NC(N)=O)(C(F)(F)F)C(F)(F)F	none
C[N+]1(C)[C@@H]2C[C@@H](OC(=O)C(O)(c3cccs3)c3cccs3)C[C@H]1[C@@H]1O[C@@H]12	none (no result: HepG2 tox, ATXN viability, RORg inh, TGFb inhibitor, Gal4-VP16 FLuc)
CCOc1ccc(N2CC(c3nc4ccccc4n3CCOc3ccccc3)CC2=O)cc1 (centres undefined)	ATXN viability inconclusive, ATXN2 expr inh inconclusive, TGFb inhibitor 16µM (no result: RORg inh, Gal4-VP16 FLuc)
O/N=C(/C[n+]1ccsc1)c1ccc(I)cc1	none (no result: ATXN viability, ATXN2 expr inh, RORg inh, Gal4-VP16 FLuc)
C/C(=N\N=C1/NC(=O)C(C)S1)c1ccco1 (centres undefined)	RORg inh 11.2µM
O=C(N/N=C1/CCSC1)c1cc(Br)ccc1O	RORg inh 7.94µM
CCCCn1c(SC(C)C(=O)NCC2CCCO2)nc2cc(C(=O)OC)ccc2c1=O (centres undefined)	ATXN viability inconclusive (no result: RORg inh, Gal4-VP16 FLuc)
C/C(=N/NC(N)=S)c1ccc(Br)s1	ATXN viability inconclusive, RORg inh 1.12µM, TGFb inhibitor inconclusive, Gal4-VP16 FLuc 5.01µM
COc1ccc(-c2cc(C(=O)Nc3cccc(O)c3)no2)cc1	ATXN2 expr inh inconclusive, RORg inh 1.41µM, Gal4-VP16 FLuc 3.16µM
Cc1ccccc1NC(=O)C(=O)N/N=C/c1cccc(Br)c1	TGFb inhibitor inconclusive
COc1ccc(NC(=O)C2=C(C)Nc3ncnn3C2c2ccc[nH]2)cc1 (centres undefined)	none (no result: RORg inh, Gal4-VP16 FLuc)
CC(C)(C)c1ccc(C(=O)N2CCC(=O)N([C@H](COCc3ccccc3)Cc3ccccc3)CC2)cc1	ATXN2 expr inh 32µM (no result: HepG2 tox, ATXN viability, RORg inh, TGFb inhibitor, Gal4-VP16 FLuc)
C/C(=N\NC(=O)c1cc(-c2cccc([N+](=O)[O-])c2)n[nH]1)c1ccccc1O	ATXN2 expr inh inconclusive, RORg inh 3.2µM, TGFb inhibitor inconclusive, Gal4-VP16 FLuc 18µM
c1ccc(Cc2nc3ccccc3n2Cc2ccccc2)cc1	RORg inh inconclusive, TGFb inhibitor inconclusive, Gal4-VP16 FLuc 18µM
Cc1oc2ncn(CC(C)C)c(=O)c2c1C(=O)N(CCN(C)C)Cc1ccccc1	none (no result: RORg inh, Gal4-VP16 FLuc)
CCCCCCCCCCCCCCCC[n+]1ccc(C)cc1	TGFb inhibitor inconclusive (no result: ATXN viability, ATXN2 expr inh, RORg inh, Gal4-VP16 FLuc)
O=C(Cc1cccs1)NNC(=S)NC(=O)c1ccccc1	RORg inh 7.94µM, Gal4-VP16 FLuc 10µM
Nc1ccc(C(=O)N/N=C\c2cc(N=Nc3cccc4ccccc34)ccc2O)cc1	ATXN viability inconclusive, ATXN2 expr inh 5.6µM, RORg inh 1.6µM, Gal4-VP16 FLuc 5.6µM
C=CCOC(=O)C1=C(C)NC(SCC(=O)Nc2nccs2)=C(C#N)C1c1ccc(Cl)cc1 (centres undefined)	RORg inh 11.2µM, TGFb inhibitor inconclusive, Gal4-VP16 FLuc inconclusive (no result: ATXN viability)
CC1=C(CC(=O)c2ccc(Cl)cc2)C(=O)c2ccccc2C1=O	HepG2 tox 12.6µM, TGFb inhibitor 12.6µM
CCC1S/C(=N/N=C/c2ccco2)N(Cc2ccc(F)cc2)C1=O (centres undefined)	TGFb inhibitor inconclusive (no result: ATXN2 expr inh)
CC1CCc2c(sc(NC(=O)CCc3nc4ccccc4c(=O)[nH]3)c2C#N)C1 (centres undefined)	ATXN viability inconclusive (no result: ATXN2 expr inh, RORg inh, Gal4-VP16 FLuc)
COc1ccc(/C=N/Nc2cc(C)nc(-n3nc(C)cc3C)n2)c(OC)c1	ATXN viability inconclusive, ATXN2 expr inh 15.8µM, RORg inh 0.199µM, TGFb inhibitor inconclusive, Gal4-VP16 FLuc 0.282µM
Oc1ccc2c(c1)OCC1(O)Cc3cc(O)c(O)cc3C21 (centres undefined)	ATXN2 expr inh inconclusive, RORg inh 0.71µM, Gal4-VP16 FLuc 5.6µM (no result: ATXN viability)
S=c1[nH]c2ccccc2n1Cc1ccccc1	RORg inh inconclusive, Gal4-VP16 FLuc 7.1µM
CC(=O)Nc1ccc(NC(=O)c2cc(-c3cc(C)cc(C)c3O)n[nH]2)cc1	none (no result: ATXN2 expr inh)
CC1C(=O)NN=C1C(=O)N/N=C\C(Br)=C\c1ccccc1 (centres undefined)	RORg inh 1.26µM, Gal4-VP16 FLuc 1.58µM
COc1ccc(Cc2nc3ccccc3n2Cc2ccccc2F)cc1	ATXN viability inconclusive, TGFb inhibitor inconclusive (no result: RORg inh, Gal4-VP16 FLuc)
CCCCn1c(-c2csc3c2CCCC3)n[nH]c1=S	RORg inh 3.5µM, Gal4-VP16 FLuc inconclusive

Bioassay records from PubChem.
